# From PubChem BioAssay AID1851 (National Center for Advancing Translational Sciences (NCATS), 2009)
# Values joined by “and” are separate entries in the source; they are usually repeats but may differ in a detail not shown here. Identical values can stand only once. The campaign covered roughly 16,000 compounds. About 2,600 (16%) were called active. About 20% were inconclusive and are not listed. A selection follows. Values without a mark were called inactive. The call rests on the fitted dose curve; in most records, active means well fitted curve in the direction sought with a large enough effect; inconclusive means small, poorly fitted or top-dose-only effect, or effect the other way; inactive means no such curve, though single readings can be large or run the other way.
# Target: Cytochrome P450 2D6 (Homo sapiens) (UniProt P10635)
# Sequence (P10635 whole entry, looked up): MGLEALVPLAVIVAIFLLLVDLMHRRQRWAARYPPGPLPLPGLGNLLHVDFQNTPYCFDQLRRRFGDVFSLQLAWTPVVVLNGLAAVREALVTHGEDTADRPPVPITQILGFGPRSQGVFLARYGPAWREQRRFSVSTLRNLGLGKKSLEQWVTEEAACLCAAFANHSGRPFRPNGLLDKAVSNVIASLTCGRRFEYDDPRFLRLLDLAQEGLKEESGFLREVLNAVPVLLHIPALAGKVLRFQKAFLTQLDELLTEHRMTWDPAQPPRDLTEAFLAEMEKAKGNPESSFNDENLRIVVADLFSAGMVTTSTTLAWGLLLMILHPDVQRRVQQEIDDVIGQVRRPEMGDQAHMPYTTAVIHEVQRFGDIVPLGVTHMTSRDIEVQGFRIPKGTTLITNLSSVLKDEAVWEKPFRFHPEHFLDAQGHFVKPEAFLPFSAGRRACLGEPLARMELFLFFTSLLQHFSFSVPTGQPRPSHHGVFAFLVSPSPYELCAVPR
# Assay: Cytochrome panel assay with activity outcomes
# Conditions: recombinant CYP, pro-luciferin dealkylation, luminescence, p450-cyp2d6; series mostly up to 57.1 µM; activity, negative = inhibition: at the top concentration
# On the % scale 0 is the no-effect control and ±100 the full control effect.
SMILES,"activity, negative = inhibition",AC50
COc1ccc2nc(SCC(=O)NN)cc(C)c2c1,-12.7%,
CCNC(=O)CC1C(=O)N(c2ccc(F)cc2)C(=O)N1CCc1ccc(OC)cc1 (stereo not drawn),-1.57%,
O=S(=O)(c1ccccc1)N1CCC2(CCN(c3ncccn3)CC2)CC1,1.44%,
CC(=O)OC[C@@H]1O[C@@H](O/N=C2/C[C@@H](O)[C@@H](O)[C@@H]3[C@@H]4C(=O)N(c5cccc(Oc6ccccc6)c5)C(=O)[C@H]4CC[C@H]23)[C@H](OC(C)=O)[C@H](OC(C)=O)[C@@H]1OC(C)=O,0.346% [at 11.4 µM],
NC(=O)c1ccc([N+](=O)[O-])cc1SCc1ccccc1,-17.9%,
CCC(=O)n1nc(-c2ccc(OC)cc2)nc1N,-3.17%,
CCC(=O)Nc1ccccc1C(=O)OCC(=O)c1ccccc1,-24.5%,
O=C(Nc1cccc(C(F)(F)F)c1)c1n[nH]c(Cn2cncn2)n1,-26.4%,
Cc1ncc(N=Nc2ccccc2Cl)c(-c2ccccc2)n1,-18.5%,
CCN1C(=O)[C@H]2[C@H]3[C@H](O)[C@H](O)C/C(=N/OC[C@@H](O)COCc4ccco4)[C@@H]3CC[C@@H]2C1=O,19.4% [at 11.4 µM] and 13.7% [at 11.4 µM],
CSC1=N/C(=C\c2ccc3c(c2)OCO3)C(=O)S1,-11.1%,
COC(=O)N1CCC2(CC1)CN(C(=O)Nc1ccc(OC)cc1)C2,-6.61%,
Cc1c(NC(=O)C2CCN(S(=O)(=O)c3ccc(Cl)cc3)CC2)c(=O)n(-c2ccccc2)n1C,10.2%,
CCCCCCc1nc2ccccc2c(=O)n1NC(=O)c1c(O)c2c(n(CC(C)C)c1=O)CCCC2,22.7%,
O=C(NCCCn1ccnc1)c1ccc(Br)c(S(=O)(=O)N2CCOCC2)c1,,0.316 µM (active)
Fc1ccc2nc3[nH]c4ccccc4c3nc2c1,-11%,
O=C(Cc1ccc(Cl)cc1)N1CCN(C(=O)c2ccco2)CC1,,inactive
COc1cccc(C(=O)n2c(SC)nc3cc4c(cc32)OCCO4)c1,-7.63%,
Cc1cc(-c2cc(-c3ccc(Cl)cc3)nc(N)c2C#N)co1,-12.3%,
O=C1NCCCC1C(=O)Nc1ccccc1C(F)(F)F (stereo not drawn),-13.4%,
Cc1cc(SC(C)C(=O)Nc2c(C)n(C)n(-c3ccccc3)c2=O)nc2ccccc12 (stereo not drawn),-1.98%,
O=[N+]([O-])c1ccc(N2CCC(=NOCc3ccc(Cl)cc3)CC2)cc1,1.17%,
CCOC(=O)c1nc(N)sc1C(=O)OCC,17.3%,
CCC(=O)N1CCN(c2ccc(NC(=O)c3cccs3)cc2)CC1,1.92%,

SMILES,"activity, negative = inhibition",AC50
CC1CCC2(CC1)N=C(N)Nc1nc3ccccc3n12 (stereo not drawn),,2.82 µM (active)
Cc1ccc(C(C(=O)NC2CCCCC2)N(CC2CCCO2)C(=O)CNC(=O)c2cccs2)cc1 (stereo not drawn),,10 µM (active)
Cc1ccc(C(=O)Oc2cc(C)n(C)c(=O)c2)cc1,-3.57%,
CCc1c(C)nc2ccc(Br)cc2c1Cl,,12.6 µM (active)
O=C(Nc1nc(-c2ccccc2)cs1)c1cccc([N+](=O)[O-])c1,11.3%,
O=C(Cc1ccccc1)NC1CCN(S(=O)(=O)c2ccc(C(=O)O)cc2)CC1,35.7%,
COc1ccc(Br)cc1C(=O)Nc1ccc(Cc2ccncc2)cc1,,0.0398 µM (active)
CN(C)Cc1ccccc1-c1cc(-n2ccnc2)ncn1,,2.51 µM (active)
CC(C)(C)C(=O)NC(=C(Cl)Cl)P(=O)(O)O,-4%,
O=C(Nn1cnc2ccccc2c1=O)c1ccc(F)cc1Cl,,28.2 µM (active)
O=C(C[C@@H](c1ccccc1)N1CCCCC1)c1ccccc1,-19.2% [at 11.4 µM],
COc1ncc2nc(C)c(=O)n(C3CC3)c2n1,-6.88%,
CC(=O)Nc1ccc(N2C(=O)CC(c3ccccc3)CC2=O)cc1,-0.454%,
O=C(CCn1c(=S)[nH]c2ccccc2c1=O)NCCCN1CCOCC1,0.306%,
CC(=O)OC[C@@H]1O[C@H](CCON=C(C)C)C=C[C@@H]1OC(C)=O,-4.81% [at 11.4 µM],
CC(=O)[C@H]1CC[C@H]2[C@@H]3C=CC4=CC(=O)CC[C@@]4(C)[C@H]3CC[C@]12C,-2.12% [at 25.6 µM],
O=C(CS(=O)c1cccc(C(F)(F)F)c1)Nc1ccccc1Cl (stereo not drawn),-4.85%,
Cn1c2c(c(=O)n(C)c1=O)C(C(F)(F)F)(C(F)(F)F)N=C(c1ccc(Cl)cc1)N2,18.2%,
C/C(=N\OC(=O)c1cccc(C)c1)c1sc(-c2ccccc2)nc1C,-11%,
O=C(Nc1ccc2ccccc2c1)[C@H]1C[C@@H]1[C@H](NP(=O)(c1ccccc1)c1ccccc1)c1ccccc1,14%,
CN(C)c1ccc(-c2ccc3ncnc(N4CCNCC4)c3c2)cc1,,12.6 µM (active)
CCC(=O)Nc1cc2c(cc1C(=O)c1ccccc1)OCCO2,-0.416%,
COc1ccc(-c2nc(-c3ccccc3)c(-c3cc([N+](=O)[O-])ccc3C)[nH]2)cc1O,,28.2 µM (active)
Cc1ccccc1OC1C(=O)N(Cc2ccc3c(c2)OCO3)C1c1sccc1C (stereo not drawn),,8.91 µM (active)
